The structures appear in SMILES notation. Several values for one entry are separate records, joined by “and”; a condition that tells them apart may be missing. Equal entries are not always repeated. Results filed as inconclusive are left out. Activity calls are given as the source filed them.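 Rule for the calls, unless noted: active = compounds whose dose series gives a full or clear partial fitted curve of increased nuclear translocation; inconclusive = weak partial curve or effect only at the top dose; inactive = no dose-dependent translocation response.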 Bounds are passed on as bounds.

For one assay, the target named is Glucocorticoid receptor (Homo sapiens) (UniProt P04150). Kind of assay: GR-GFP Redistribution (AID 450). Note: potency is the fitted concentration of half-maximal effect. Particulars: U2OS GR-GFP nuclear translocation, laser cytometry, 2 h.
Glucocorticoid receptor (Homo sapiens), sequence (P04150 whole entry, looked up): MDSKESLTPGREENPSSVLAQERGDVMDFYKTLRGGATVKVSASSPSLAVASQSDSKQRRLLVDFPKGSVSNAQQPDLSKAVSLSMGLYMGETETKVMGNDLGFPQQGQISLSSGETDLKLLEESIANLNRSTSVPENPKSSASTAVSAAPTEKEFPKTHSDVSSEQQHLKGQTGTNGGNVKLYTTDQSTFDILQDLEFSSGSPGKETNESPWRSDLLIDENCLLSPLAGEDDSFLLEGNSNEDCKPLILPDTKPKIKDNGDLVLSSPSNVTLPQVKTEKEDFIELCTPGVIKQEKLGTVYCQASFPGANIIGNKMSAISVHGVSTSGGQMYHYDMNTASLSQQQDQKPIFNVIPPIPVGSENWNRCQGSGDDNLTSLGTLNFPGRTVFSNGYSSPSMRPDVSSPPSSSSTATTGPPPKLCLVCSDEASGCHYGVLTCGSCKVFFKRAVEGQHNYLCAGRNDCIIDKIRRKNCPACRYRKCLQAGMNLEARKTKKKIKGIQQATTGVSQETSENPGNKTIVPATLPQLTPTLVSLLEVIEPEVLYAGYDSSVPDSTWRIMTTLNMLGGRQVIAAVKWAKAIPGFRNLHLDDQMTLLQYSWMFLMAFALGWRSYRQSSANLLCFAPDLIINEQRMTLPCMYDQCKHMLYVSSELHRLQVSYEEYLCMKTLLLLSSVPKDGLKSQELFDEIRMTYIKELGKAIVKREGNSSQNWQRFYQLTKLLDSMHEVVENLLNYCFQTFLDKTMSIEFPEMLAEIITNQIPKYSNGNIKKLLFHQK
On to `O=[N+]([O-])c1cccc2cn[nH]c12`, for which the Potency was > 46 µM (inactive) and > 20.6 µM (inactive).
On the same count and under the same terms, then `COc1cc(CNC(=O)CCCCCCC(C)C)ccc1O`, with > 46 µM (inactive); and `CCCc1c(OCCCOc2ccc(OCC(=O)O)cc2)ccc(C(C)=O)c1O`, with > 46 µM (inactive); and `COc1cc(CC(=O)O)ccc1O`, with > 46 µM (inactive).
With `N#Cc1cc2nc(O)c(O)nc2cc1[N+](=O)[O-]`, the Potency was > 46 µM (inactive).
On the same count and under the same terms, then `CCCCCCCCCCCCCCC[C@H](O)[C@H](N)CO`, with > 46 µM (inactive); and `NCCCCN=C(N)N`, with > 46 µM (inactive).
Turning to `CC(=O)NCCc1c[nH]c2ccc(O)cc12`, the Potency is > 46 µM (inactive).
Same read-out and setting: for `Cc1nc2c(OCc3ccccc3)cccn2c1CC#N` the value was > 46 µM (inactive); for `N=C(N)SCCN`, > 46 µM (inactive).
Still for that read-out and setting: for `N#CC(C#N)=C(N)/C(C#N)=C/c1ccc(O)cc1` the value was > 46 µM (inactive).
As to `Cc1cc2c(cc1Cl)N(C(=O)Nc1ccnc3ccccc13)CC2`, the Potency was > 46 µM (inactive).
Same read-out and setting: then `NC1(C(=O)O)CCCCC1`, with > 46 µM (inactive); and `CCCn1c(=O)c2[nH]c(-c3ccc(S(=O)(=O)O)cc3)nc2n(CCC)c1=O`, with > 46 µM (inactive).
The same measure, in the same setting: then `Cn1ccnc1`, with > 46 µM (inactive); and `O=C(O)C1CCNCC1`, with > 46 µM (inactive).
For `CCN1C(=O)C=CC1=O`, the Potency is > 46 µM (inactive).
Still for that read-out and setting: then `COc1ccccc1N1CCN(CCN(C(=O)c2ccc(F)cc2)c2ccccn2)CC1`, with > 46 µM (inactive); and `CC1CNCCN1S(=O)(=O)c1cccc2cnccc12` (stereo unspecified), with > 20.6 µM (inactive).
For the compound `NC1(C(=O)O)CC1`, the Potency was > 46 µM (inactive).
In the case of `NCCCCN`, the Potency was > 46 µM (inactive).
Take `CC(C)(CO)Cc1cc(C(C)(C)C)c(O)c(C(C)(C)C)c1`: the Potency is > 46 µM (inactive).
As for `COc1ccccc1N1CCN(CCCCNC(=O)c2ccc3ccccc3c2)CC1`, the Potency is > 46 µM (inactive) and > 20.6 µM (inactive).
Turning to `N[C@H](C(=O)O)c1cc(O)cc(O)c1`, the Potency is > 46 µM (inactive).
For the compound `COc1ccccc1N1CCN(CCCNc2c(C)c(=O)n(C)c(=O)n2C)CC1`, the Potency is > 46 µM (inactive).
As for `NOCC(=O)O`, the Potency is > 46 µM (inactive).
Still for that read-out and setting: for `O=C(O)/C=C/c1ccc(O)c(O)c1` the value was > 20.6 µM (inactive).
Same read-out and setting: then `O=c1cc(-c2ccccc2)[nH]c2nc(Cl)ccc12`, with > 46 µM (inactive); and `N[C@@H](Cc1c[nH]c2ccccc12)C(=O)O`, with > 46 µM (inactive).

For another assay the target is unchanged. The experiment in a line: GR-EFC Redistribution (AID 451; calls by dose curve; note: potency is the fitted concentration of half-maximal effect). Particulars: CHO-K1 GR-EFC translocation, beta-gal luminescence, 2 h. In outline: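 Translocation of GR-ED fusion to nuclear EA restores b-gal, read by luminescence after 1 h room-temperature detection. Engineered CHO-K1 biosensor cells, 1,000/well, exposed 2 h at 37 C to titrations up to 46 uM final.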
Take `COc1cc(CNC(=O)CCCCCCC(C)C)ccc1O`: the Potency is > 46 µM (inactive).
Take `COc1cc(CC(=O)O)ccc1O`: the Potency is > 46 µM (inactive).
On the same count and under the same terms, then `N#Cc1cc2nc(O)c(O)nc2cc1[N+](=O)[O-]`, with > 46 µM (inactive); and `CCCCCCCCCCCCCCC[C@H](O)[C@H](N)CO`, with > 46 µM (inactive).
As for `NCCCCN=C(N)N`, the Potency was > 46 µM (inactive).
Turning to `CC(=O)NCCc1c[nH]c2ccc(O)cc12`, the Potency is > 46 µM (inactive).
On the same count and under the same terms, for `Cc1nc2c(OCc3ccccc3)cccn2c1CC#N` the value was > 46 µM (inactive); for `CCCn1c(=O)c2c(ncn2C)n(CCC)c1=O`, > 46 µM (inactive); for `N=C(N)SCCN`, > 46 µM (inactive).
Same read-out and setting: for `Cc1cc2c(cc1Cl)N(C(=O)Nc1ccnc3ccccc13)CC2` the value was > 46 µM (inactive); for `NC1(C(=O)O)CCCCC1`, > 46 µM (inactive).
On the same count and under the same terms, for `Cn1ccnc1` the value was > 46 µM (inactive); for `O=C(O)C1CCNCC1`, > 46 µM (inactive); for `CCN1C(=O)C=CC1=O`, > 46 µM (inactive).
Turning to `COc1ccccc1N1CCN(CCN(C(=O)c2ccc(F)cc2)c2ccccn2)CC1`, the Potency was > 46 µM (inactive).
Same read-out and setting: for `NC1(C(=O)O)CC1` the value was > 46 µM (inactive); for `COc1ccccc1N1CCN(CCCNc2c(C)c(=O)n(C)c(=O)n2C)CC1`, > 46 µM (inactive).
The same measure, in the same setting: then `NOCC(=O)O`, with > 46 µM (inactive); and `O=c1cc(-c2ccccc2)[nH]c2nc(Cl)ccc12`, with > 46 µM (inactive); and `N[C@@H](Cc1c[nH]c2ccccc12)C(=O)O`, with > 46 µM (inactive).

Another assay addresses Mitogen-activated protein kinase 10 (Mus musculus) (UniProt Q61831). Kind of assay: JNK3 AlphaScreen Assay (AID 530; active = well fitted curve in either direction with a large enough effect, not every such curve was filed as active;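 note: kinase came from lysate of stimulated human HepG2 cells; signal reports phosphorylation of biotinylated GST-cJun 1-79 at Ser73 with 10 µM ATP; % is set by controls: 0 for no effect and ±100 for the full control effect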). Particulars: JNK3 lysate, c-Jun phosphorylation; series mostly up to 57.1 µM; activity change, negative = inhibition: at the top concentration. In outline: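 Room-temperature AlphaScreen kinase assay; pre-activated HepG2 lysate as JNK3 source, biotin-GST-cJun(1-79) substrate, 10 uM ATP, compound 15 min preincubation.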
For `CCCc1c(OCCCOc2ccc(OCC(=O)O)cc2)ccc(C(C)=O)c1O`, the “activity change, negative = inhibition” value was 2.66% (inactive).
Still for that read-out and setting: for `COc1cc(CC(=O)O)ccc1O` the value was 1.47% (inactive); for `CCCCCCCCCCCCCCC[C@H](O)[C@H](N)CO`, 4.13% (inactive); for `NCCCCN=C(N)N`, 15.2% (inactive).
The same measure, in the same setting: then `CC(=O)NCCc1c[nH]c2ccc(O)cc12`, with 32.3% (inactive).
For the compound `Cc1nc2c(OCc3ccccc3)cccn2c1CC#N`, the result was inactive.
As for `N#CC(C#N)=C(N)/C(C#N)=C/c1ccc(O)cc1`, the “activity change, negative = inhibition” value was 19.1% (inactive).
In the case of `Cc1cc2c(cc1Cl)N(C(=O)Nc1ccnc3ccccc13)CC2`, the “activity change, negative = inhibition” value was -11.7% (inactive).
Same read-out and setting: then `NC1(C(=O)O)CCCCC1`, with -6.54% (inactive); and `Cn1ccnc1`, with -15.3% (inactive).
For the compound `N[C@H](C(=O)O)c1cc(O)cc(O)c1`, the compound was called inactive.
With `O=c1cc(-c2ccccc2)[nH]c2nc(Cl)ccc12`, the “activity change, negative = inhibition” value is 9.24% (inactive).

These data come from PubChem BioAssay (NCATS).
